According to PubChem BioAssay (EPA / NIEHS):
Inconclusive results are not listed. Active and inactive are the calls of the source. How the source made its calls: active means hit-call score of the fitted dose curve at least 0.9, where 1 is the maximum; inconclusive means response in the unintended direction; inactive means score below 0.9.

Legend:
[1] = target: rat Adrenergic Receptor, Alpha 2 (Adra2), Non-selective Binding, Adra2a (gene 25083) (UniProt P22909); assay: NVS_GPCR_rAdra2_NonSelective: NovaScreen (NVS) G Protein-Coupled Receptor Assay for rat Adrenergic Receptor, Alpha 2 (Adra2), Non-selective Binding (AID 2283299)
Procedure, shortened: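 Rat cortical membranes, radioligand competitive displacement read by filter-based scintillation counting 1.25 hours after dosing. Primary screen in duplicate at 25 uM; actives followed up in concentration series.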

[2] = NVS_IC_rCaBTZCHL: NovaScreen (NVS) Ion Channel Assay for Calcium Channel, Type L, Benzothiazepine Site (CaBTZCHL) (AID 2283337)
Procedure, shortened: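 Radioligand binding to the benzothiazepine site of L-type Ca channels in rat cortical membranes (cell-free), 1.5 h after dosing; filter-based scintillation counting. Loss of signal relative to DMSO baseline; primary single-concentration screen at 25 uM, actives then run in concentration series.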

[3] = target: Retinoic acid receptor alpha (Homo sapiens) (UniProt P10276); assay: NVS_NR_hRAR_Antagonist: NovaScreen (NVS) Nuclear Receptor Binding Assay for human Retinoic Acid Alpha Receptor Antagonism (RAR) (AID 2283358)
Procedure, shortened: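 Cell-free TR-FRET binding assay with extracted human RARalpha in antagonist mode, read 2 h after dosing. Loss of signal was fitted relative to DMSO; the primary screen used 25 uM in duplicate, with concentration series on follow-up.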

[4] = target: human Peroxisome Proliferator-activated Receptor alpha (PPARa), PPARA (gene 5465) (UniProt Q07869); assay: NVS_NR_hPPARa: NovaScreen (NVS) Nuclear Receptor Binding Assay for human Peroxisome Proliferator-activated Receptor alpha (PPARa) (AID 2283359);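 further: activity means loss of TR-FRET signal versus DMSO baseline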
Sequence of human Peroxisome Proliferator-activated Receptor alpha (PPARa), PPARA (gene 5465) (Q07869 whole entry, looked up): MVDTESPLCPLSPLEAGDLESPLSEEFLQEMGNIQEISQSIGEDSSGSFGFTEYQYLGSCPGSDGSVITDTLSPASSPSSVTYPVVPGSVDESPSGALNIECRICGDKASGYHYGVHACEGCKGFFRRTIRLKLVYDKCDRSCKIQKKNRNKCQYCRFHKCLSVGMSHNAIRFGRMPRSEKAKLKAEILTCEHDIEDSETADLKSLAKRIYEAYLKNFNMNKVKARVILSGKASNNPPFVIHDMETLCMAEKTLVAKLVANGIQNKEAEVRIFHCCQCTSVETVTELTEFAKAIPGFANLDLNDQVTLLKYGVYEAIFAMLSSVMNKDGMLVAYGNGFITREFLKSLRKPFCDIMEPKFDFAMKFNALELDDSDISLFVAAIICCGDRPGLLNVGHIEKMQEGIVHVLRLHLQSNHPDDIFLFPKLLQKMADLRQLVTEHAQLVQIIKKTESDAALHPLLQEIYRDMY
Procedure, shortened: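 Cell-free TR-FRET binding assay with extracted PPARα protein, read 1 h after dosing. Primary screen in duplicate at 25 uM, with actives retested in concentration series. Loss of signal versus DMSO.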

[5] = target: Estrogen receptor (Homo sapiens) (UniProt P03372); assay: OT_ER_ERaERa_1440: Odyssey Thera (OT) 24-hour HEK293T Protein-Complementation Assay for Estrogen Receptor-alpha/-alpha Homodimer (AID 2283349);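 further: hits raise fluorescence above DMSO for agonists and antagonists alike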
Sequence of Estrogen receptor (Homo sapiens) (P03372 whole entry, looked up, the tested form may be a part): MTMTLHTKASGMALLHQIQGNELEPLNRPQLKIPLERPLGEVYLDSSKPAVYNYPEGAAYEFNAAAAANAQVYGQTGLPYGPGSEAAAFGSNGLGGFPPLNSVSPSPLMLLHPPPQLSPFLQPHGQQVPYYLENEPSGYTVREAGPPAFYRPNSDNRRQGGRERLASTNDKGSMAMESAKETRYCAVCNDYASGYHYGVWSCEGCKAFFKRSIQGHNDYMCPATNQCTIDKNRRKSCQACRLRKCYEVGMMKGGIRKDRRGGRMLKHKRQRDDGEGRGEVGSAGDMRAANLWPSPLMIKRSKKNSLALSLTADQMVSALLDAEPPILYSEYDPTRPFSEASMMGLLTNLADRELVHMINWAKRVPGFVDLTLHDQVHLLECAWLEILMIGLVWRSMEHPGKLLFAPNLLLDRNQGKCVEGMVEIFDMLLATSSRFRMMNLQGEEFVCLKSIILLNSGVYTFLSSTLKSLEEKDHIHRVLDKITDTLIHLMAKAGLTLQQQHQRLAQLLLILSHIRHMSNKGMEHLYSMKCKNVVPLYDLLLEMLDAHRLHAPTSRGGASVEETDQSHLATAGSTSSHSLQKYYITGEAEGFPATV
Procedure, shortened: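 HEK293T cells stably expressing the human ER alpha ligand-binding domain (aa 310-547) as a homodimer PCA were dosed for 24 hours. Fluorescence intensity was read by laser scanning cytometry, and gain of signal was fitted relative to DMSO vehicle.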

[6] = target: Estrogen receptor (Homo sapiens) + Estrogen receptor beta (Homo sapiens) (UniProt P03372+Q92731); assay: OT_ER_ERaERb_1440: Odyssey Thera (OT) 24-hour HEK293T Protein-Complementation Assay for Estrogen Receptor-alpha/-beta Homodimer (AID 2283356);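 further: heteromer of ER alpha and ER beta binding domains; hits raise reporter fluorescence and both agonists and antagonists give an increase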
Sequence of Estrogen receptor (Homo sapiens) + Estrogen receptor beta (Homo sapiens) (P03372 whole entry, looked up, the tested form may be a part): as above
Sequence of Estrogen receptor (Homo sapiens) + Estrogen receptor beta (Homo sapiens) (Q92731 whole entry, looked up, the tested form may be a part): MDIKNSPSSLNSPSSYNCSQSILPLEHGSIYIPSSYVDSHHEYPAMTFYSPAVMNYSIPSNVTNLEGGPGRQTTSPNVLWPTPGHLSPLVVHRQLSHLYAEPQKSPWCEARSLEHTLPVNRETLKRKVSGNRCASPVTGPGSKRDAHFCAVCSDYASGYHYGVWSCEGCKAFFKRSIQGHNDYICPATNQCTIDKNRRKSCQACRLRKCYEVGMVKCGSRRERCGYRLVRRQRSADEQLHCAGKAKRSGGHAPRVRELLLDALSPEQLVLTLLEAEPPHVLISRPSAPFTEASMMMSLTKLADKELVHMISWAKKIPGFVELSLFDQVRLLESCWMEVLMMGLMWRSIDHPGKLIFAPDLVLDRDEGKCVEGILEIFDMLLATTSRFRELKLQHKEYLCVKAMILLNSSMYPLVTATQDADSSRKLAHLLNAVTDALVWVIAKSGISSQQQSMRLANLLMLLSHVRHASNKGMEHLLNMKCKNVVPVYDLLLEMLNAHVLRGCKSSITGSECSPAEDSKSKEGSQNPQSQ
Procedure, shortened: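 HEK293T cells stably expressing a PCA pair of ERα LBD (aa 310-547) and ERβ LBD (aa 263-489) were dosed for 24 h. Fluorescence intensity increase versus DMSO vehicle was fitted as gain-of-signal.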

[7] = target: Estrogen receptor beta (Homo sapiens) (UniProt Q92731); assay: OT_ER_ERbERb_0480: Odyssey Thera (OT) 8-hour HEK293T Protein-Complementation Assay for Estrogen Receptor-beta/-beta Homodimer (AID 2283357);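 further: active means signal gain over DMSO baseline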
Sequence of Estrogen receptor beta (Homo sapiens) (Q92731 whole entry, looked up, the tested form may be a part): as above
Procedure, shortened: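 Fluorescence intensity, nuclear for agonists and nuclear plus cytoplasmic for antagonists, was quantified by laser scanning cytometry versus vehicle after 8 h treatment. The cells were HEK293T stably carrying ER beta LBD fragment-complementation partners.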

[8] = target: human Peripheral-type Benzodiazepine Receptor (PBR), TSPO (gene 706) (UniProt P30536); assay: NVS_MP_hPBR: NovaScreen (NVS) Membrane Protein Assay for human Peripheral-type Benzodiazepine Receptor (PBR) (AID 2283331);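 further: hits reduce radioligand binding relative to DMSO baseline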
Sequence of human Peripheral-type Benzodiazepine Receptor (PBR), TSPO (gene 706) (P30536 whole entry, looked up): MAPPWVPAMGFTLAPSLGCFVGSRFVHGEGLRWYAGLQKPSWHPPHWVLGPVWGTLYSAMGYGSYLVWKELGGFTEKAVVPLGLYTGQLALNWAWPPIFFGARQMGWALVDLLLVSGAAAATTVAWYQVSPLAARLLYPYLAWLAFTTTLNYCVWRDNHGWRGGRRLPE
Procedure, shortened: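 Radioligand displacement on human colonic cell membranes, 1 h incubation; bound radioactivity by filtration and scintillation counting. Primary screen in duplicate at 25 uM single concentration, actives followed up in concentration series; loss of binding versus DMSO.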

[9] = target: bovine Estrogen Receptor (ER), ESR1 (gene 407238) (UniProt P49884); assay: NVS_NR_bER: NovaScreen (NVS) Nuclear Receptor Binding Assay for bovine Estrogen Receptor (ER) (AID 2283345);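 further: actives lower the bound radioligand count which means they displace the ER ligand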
Sequence of bovine Estrogen Receptor (ER), ESR1 (gene 407238) (P49884 whole entry, looked up): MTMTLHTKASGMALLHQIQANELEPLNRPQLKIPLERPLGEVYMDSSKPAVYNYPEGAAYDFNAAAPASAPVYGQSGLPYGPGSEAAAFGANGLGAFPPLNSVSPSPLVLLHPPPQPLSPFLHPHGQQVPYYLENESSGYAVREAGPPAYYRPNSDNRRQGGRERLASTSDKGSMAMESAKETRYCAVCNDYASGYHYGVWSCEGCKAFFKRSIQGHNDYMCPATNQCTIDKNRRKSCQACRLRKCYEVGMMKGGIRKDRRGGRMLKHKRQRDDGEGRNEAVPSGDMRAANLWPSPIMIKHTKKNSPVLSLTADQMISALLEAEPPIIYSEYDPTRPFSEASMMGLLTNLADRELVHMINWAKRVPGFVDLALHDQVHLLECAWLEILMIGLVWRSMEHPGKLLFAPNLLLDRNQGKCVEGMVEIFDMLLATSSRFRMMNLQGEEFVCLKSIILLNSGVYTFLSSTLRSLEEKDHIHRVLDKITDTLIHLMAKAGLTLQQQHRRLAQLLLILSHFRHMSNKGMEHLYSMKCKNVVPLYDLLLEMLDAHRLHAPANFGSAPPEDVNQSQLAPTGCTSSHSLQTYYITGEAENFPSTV
Procedure, shortened: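 Displacement of a radioligand from estrogen receptor in bovine uterine membrane preparations; scintillation signal taken at 18 hours, DMSO as baseline. Single-concentration duplicates (25 uM) preceded concentration-response follow-up of actives.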

[10] = target: Estrogen receptor (Homo sapiens) (UniProt P03372); assay: NVS_NR_hER: NovaScreen (NVS) Nuclear Receptor Binding Assay for human Estrogen Receptor (ER) (AID 2283348)
Procedure, shortened: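 Radioligand competitive displacement binding to estrogen receptor from MCF7 extract, cell-free; 18 h after dosing, scintillation read-out. Primary screen in duplicate at 25 uM; actives followed up in concentration series; loss of signal vs DMSO.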

[11] = target: Estrogen receptor (Homo sapiens) (UniProt P03372); assay: OT_ER_ERaERa_0480: Odyssey Thera (OT) 8-hour HEK293T Protein-Complementation Assay for Estrogen Receptor-alpha/-alpha Homodimer (AID 2283351);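 further: rise in fluorescence from reassembled reporter fragments on ERα LBD homodimer in nucleus or whole cell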
Procedure, shortened: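 HEK293T cells stably expressing the human ERα ligand-binding domain (aa 310-547) as a homodimer PCA were dosed with compound for 8 h. Gain of fluorescence intensity versus DMSO vehicle was read by laser scanning cytometry.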

[12] = target: Androgen Receptor/SRC-1 Co-activator, AR (gene 367) (UniProt P10275); assay: OT_AR_ARSRC1_0960: Odyssey Thera (OT) 16-hour HEK293T Protein-Complementation Assay for Androgen Receptor/SRC-1 Co-activator (AID 2283353);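 further: actives raise the signal above DMSO so potency reflects increased AR and SRC-1 complex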
Procedure, shortened: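 HEK293T cells stably expressing AR and SRC-1 fused to split Venus YFP fragments via (Gly4Ser)2 linkers were dosed for 16 h. Nuclear/cytoplasmic fluorescence ratio at 488 nm, ≥400 cells per image, fitted for gain of signal versus DMSO.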

[13] = target: Androgen Receptor/SRC-1 Co-activator, AR (gene 367) (UniProt P10275); assay: OT_AR_ARSRC1_0480: Odyssey Thera (OT) 8-hour HEK293T Protein-Complementation Assay for Androgen Receptor/SRC-1 Co-activator (AID 2283354);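 further: hits raise the complementation signal above DMSO so AC50 marks enhancers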
Procedure, shortened: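 HEK293T cells stably expressing AR and SRC-1 fused to Venus YFP fragments, imaged 8 h after dosing. Complementation fluorescence scored as nuclear/cytoplasmic ratio at 488 nm in at least 400 cells per image; gain fitted versus DMSO.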

[14] = target: human Androgen Receptor (AR), AR (gene 367) (UniProt P10275); assay: NVS_NR_hAR: NovaScreen (NVS) Nuclear Receptor Binding Assay for human Androgen Receptor (AR) (AID 2283332)
Procedure, shortened: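 LnCAP cell-free extract; radioligand displacement read by scintillation counting after 20 h. Primary screen single concentration 25 uM in duplicate, actives then run as concentration series; loss-of-signal fitted relative to DMSO baseline.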

[15] = target: chimpanzee Androgen Receptor (AR), AR (gene 747460) (UniProt O97775); assay: NVS_NR_cAR: NovaScreen (NVS) Nuclear Receptor Binding Assay for chimpanzee Androgen Receptor (AR) (AID 2283346);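 further: radioligand displacement from AR measured by scintillation counting in a cell-free assay; a loss of bound radioligand signal versus DMSO counts as binding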
Procedure, shortened: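 Radioligand binding to chimpanzee AR expressed in Sf9/Sf21 cells, cell-free, measured 72 h after dosing by lysate-based scintillation counting. Loss of signal vs DMSO; initial duplicate screen at 25 uM, actives retested in concentration series.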

[16] = target: rat Peripheral-type Benzodiazepine Receptor (PBR), Tspo (gene 24230) (UniProt P16257); assay: NVS_MP_rPBR: NovaScreen (NVS) Membrane Protein Assay for rat Peripheral-type Benzodiazepine Receptor (PBR) (AID 2283335)
Sequence of rat Peripheral-type Benzodiazepine Receptor (PBR), Tspo (gene 24230) (P16257 whole entry, looked up): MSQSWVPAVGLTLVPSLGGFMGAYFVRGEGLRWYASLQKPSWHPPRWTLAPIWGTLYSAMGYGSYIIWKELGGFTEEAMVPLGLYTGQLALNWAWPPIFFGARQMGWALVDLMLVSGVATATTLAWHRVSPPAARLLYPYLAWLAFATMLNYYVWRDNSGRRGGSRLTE
Procedure, shortened: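 Radioligand displacement, rat kidney membrane prep, 1 h exposure, filter-based scintillation read; DMSO baseline, loss-of-signal scored. Primary screen at 25 uM in duplicate, actives followed up in concentration series.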

[17] = target: PGR (gene 5241) (UniProt P06401); assay: NVS_NR_hPR: NovaScreen (NVS) Nuclear Receptor Binding Assay for human Progestron Receptor (PR) (AID 2283360);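 further: active means loss of bound radioligand signal versus DMSO baseline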
Sequence of PGR (gene 5241) (P06401 whole entry, looked up): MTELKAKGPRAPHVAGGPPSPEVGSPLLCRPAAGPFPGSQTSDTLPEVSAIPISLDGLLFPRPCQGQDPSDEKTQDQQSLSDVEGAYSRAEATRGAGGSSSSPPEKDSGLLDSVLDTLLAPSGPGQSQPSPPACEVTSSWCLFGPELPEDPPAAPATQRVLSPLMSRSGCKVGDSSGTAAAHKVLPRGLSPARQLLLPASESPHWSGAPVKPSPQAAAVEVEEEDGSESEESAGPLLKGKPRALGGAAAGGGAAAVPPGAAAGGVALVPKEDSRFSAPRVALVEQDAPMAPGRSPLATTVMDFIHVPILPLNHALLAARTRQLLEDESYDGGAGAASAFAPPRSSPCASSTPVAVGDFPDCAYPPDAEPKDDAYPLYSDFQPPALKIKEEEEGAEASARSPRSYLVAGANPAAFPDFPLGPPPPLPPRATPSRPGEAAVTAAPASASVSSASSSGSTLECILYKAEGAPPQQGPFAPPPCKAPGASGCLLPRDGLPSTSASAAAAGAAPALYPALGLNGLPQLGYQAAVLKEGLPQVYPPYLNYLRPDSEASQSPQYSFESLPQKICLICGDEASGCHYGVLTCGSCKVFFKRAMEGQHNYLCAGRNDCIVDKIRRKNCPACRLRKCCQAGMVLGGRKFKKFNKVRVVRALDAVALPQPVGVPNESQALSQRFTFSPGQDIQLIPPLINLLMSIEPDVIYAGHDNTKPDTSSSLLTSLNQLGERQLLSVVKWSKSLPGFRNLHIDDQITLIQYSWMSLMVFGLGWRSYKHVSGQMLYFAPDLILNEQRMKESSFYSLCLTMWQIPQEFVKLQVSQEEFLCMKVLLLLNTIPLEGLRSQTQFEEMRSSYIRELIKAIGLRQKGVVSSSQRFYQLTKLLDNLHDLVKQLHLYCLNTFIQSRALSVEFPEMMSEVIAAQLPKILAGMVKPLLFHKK
Procedure, shortened: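 T47D-derived receptor preparation, cell-free, with tritiated or iodinated radioligand displacement measured by scintillation 18 h post-dosing. Single 25 uM duplicate screen, then concentration series; signal loss relative to DMSO.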

## c1ccc(C[P+](c2ccccc2)(c2ccccc2)c2ccccc2)cc1
[1]
  AC50: 17.8 µM (active)
[2]
  AC50: 4.8 µM (active)

## O=C(c1ccccc1)c1ccc(O)cc1O
[2]
  outcome: inactive

## CCCCCCCC/C=C\CCCCCCCC(=O)OCC(O)CO (stereo not drawn)
[3]
  outcome: inactive
[4]
  AC50: 17 µM (active)

## CCCCCCCCCCCCCC[P+](CCCC)(CCCC)CCCC
[4]
  AC50: 8.54 µM (active)

## CC(C)(C)c1cc(CCC(=O)OCC(COC(=O)CCc2cc(C(C)(C)C)c(O)c(C(C)(C)C)c2)(COC(=O)CCc2cc(C(C)(C)C)c(O)c(C(C)(C)C)c2)COC(=O)CCc2cc(C(C)(C)C)c(O)c(C(C)(C)C)c2)cc(C(C)(C)C)c1O
[5]
  outcome: inactive
[6]
  outcome: inactive
[7]
  outcome: inactive

## CCCCCCCCCc1ccc(OCCO)cc1
[8]
  AC50: 2.84 µM (active)
[9]
  outcome: inactive
[10]
  outcome: inactive
[5]
  AC50: 19.7 µM (active)
[11]
  outcome: inactive
[12]
  AC50: 20 µM (active)
[13]
  AC50: 25.4 µM (active)
[6]
  AC50: 4.94 µM (active)
[7]
  AC50: 4.92 µM (active)

## O=C1c2ccccc2C(=O)c2c(Cl)cccc21
[14]
  AC50: 2.06 µM (active)
[15]
  AC50: 0.93 µM (active)

## O=C1C=CC(=O)N1c1ccccc1
[5]
  outcome: inactive
[11]
  outcome: inactive
[12]
  AC50: 16.4 µM (active)
[13]
  AC50: 25.6 µM (active)
[6]
  outcome: inactive

## CCCCCCCC/C=C\CCCCCCCC(=O)N(C)CC(=O)O
[8]
  outcome: inactive
[16]
  outcome: inactive
[9]
  outcome: inactive
[5]
  outcome: inactive
[6]
  outcome: inactive
[7]
  outcome: inactive
[4]
  outcome: inactive

## OCC1CCCO1 (stereo not drawn)
[5]
  outcome: inactive
[11]
  outcome: inactive
[12]
  outcome: inactive
[6]
  outcome: inactive
[7]
  outcome: inactive

## CCN(CC)c1ccc(C=O)cc1
[8]
  outcome: inactive
[16]
  outcome: inactive
[17]
  AC50: 41.5 µM (active)

## F[Si-2](F)(F)(F)(F)F
[5]
  outcome: inactive
[11]
  outcome: inactive
[12]
  outcome: inactive
[13]
  outcome: inactive
[6]
  outcome: inactive

## CCN(CC)c1ccc(N=Nc2ccccc2)cc1
[17]
  outcome: inactive

## CSc1ccc(O)cc1C
[17]
  outcome: inactive

## CC(C)(C)C(=O)C1C(=O)c2ccccc2C1=O
[9]
  outcome: inactive
[10]
  outcome: inactive

## CC(C)OC=O
[5]
  outcome: inactive
[11]
  outcome: inactive

## Cc1ccc(O)c(-n2nc3ccccc3n2)c1
[10]
  outcome: inactive
[5]
  outcome: inactive
[11]
  outcome: inactive
[6]
  outcome: inactive
[7]
  outcome: inactive

## CCCCC(CC)COC(=O)c1ccc(N(C)C)cc1 (stereo not drawn)
[5]
  outcome: inactive
[11]
  outcome: inactive
[6]
  outcome: inactive
[7]
  outcome: inactive

## CCc1cc(Cc2cc(CC)c(N)c(CC)c2)cc(CC)c1N
[16]
  AC50: 6.66 µM (active)
[9]
  outcome: inactive
[10]
  AC50: 0.0643 µM (active)
[5]
  outcome: inactive
[11]
  outcome: inactive
[6]
  AC50: 12.4 µM (active)
[7]
  outcome: inactive

## CCOC(OCC)OCC
[5]
  outcome: inactive
[11]
  outcome: inactive
[6]
  outcome: inactive
[7]
  outcome: inactive

## CCOC(=O)C1CC(=O)C(=C(O)C2CC2)C(=O)C1 (stereo not drawn)
[5]
  outcome: inactive
[11]
  outcome: inactive
[6]
  outcome: inactive

## O=C1C=CC(=O)N1c1ccc(Cc2ccc(N3C(=O)C=CC3=O)cc2)cc1
[9]
  outcome: inactive
[10]
  outcome: inactive

## Cc1cc(O)c(C(C)(C)C)cc1C(C)(C)C
[9]
  outcome: inactive

## O=C=Nc1cccc2c(N=C=O)cccc12
[8]
  AC50: 0.353 µM (active)
[17]
  outcome: inactive

## CC(C)Nc1ccc(NC(C)C)c2c1C(=O)c1ccccc1C2=O
[8]
  AC50: 3.66 µM (active)
[16]
  AC50: 0.666 µM (active)
[5]
  outcome: inactive
[11]
  outcome: inactive
[6]
  outcome: inactive
[7]
  outcome: inactive

## Cc1cnccn1
[17]
  outcome: inactive

## CC(=O)CCC(C)C
[15]
  outcome: inactive
[5]
  AC50: 69.3 µM (active)
[11]
  outcome: inactive

## CCCCCCCCCCCCC[N+](C)(C)Cc1ccccc1
[8]
  AC50: 25.5 µM (active)
[9]
  outcome: inactive
[5]
  outcome: inactive
[11]
  outcome: inactive
[12]
  AC50: 14.7 µM (active)
[13]
  AC50: 14.6 µM (active)
[7]
  outcome: inactive
[3]
  AC50: 9.07 µM (active)
[4]
  AC50: 21 µM (active)

## CCCCCCCCn1sc(Cl)c(Cl)c1=O
[9]
  AC50: 12.7 µM (active)
[10]
  AC50: 0.549 µM (active)
[5]
  outcome: inactive
[11]
  outcome: inactive
[7]
  outcome: inactive

## C#CC(O)CCC (stereo not drawn)
[14]
  outcome: inactive
[15]
  outcome: inactive

## N#Cc1ccccc1O
[5]
  outcome: inactive
[11]
  outcome: inactive

## O=C(c1ccccc1)c1ccc(Cl)cc1
[16]
  AC50: 12.6 µM (active)
